We go through 40 compounds from PubChem BioAssay AID651599 (National Center for Advancing Translational Sciences (NCATS), 2012).

Inconclusive results are not listed. Activity calls are given as the source filed them. The call rests on the fitted dose curve; in most records, active means well fitted inhibition curve with a large enough effect; inconclusive means small, poorly fitted or top-dose-only effect; inactive means no such curve, though single readings can be large or run the other way.
On the % scale 0 is the no-effect control and ±100 the full control effect.

Chain of Tumor susceptibility gene 101 protein (Homo sapiens) (Q99816 whole entry, looked up, the tested form may be a part): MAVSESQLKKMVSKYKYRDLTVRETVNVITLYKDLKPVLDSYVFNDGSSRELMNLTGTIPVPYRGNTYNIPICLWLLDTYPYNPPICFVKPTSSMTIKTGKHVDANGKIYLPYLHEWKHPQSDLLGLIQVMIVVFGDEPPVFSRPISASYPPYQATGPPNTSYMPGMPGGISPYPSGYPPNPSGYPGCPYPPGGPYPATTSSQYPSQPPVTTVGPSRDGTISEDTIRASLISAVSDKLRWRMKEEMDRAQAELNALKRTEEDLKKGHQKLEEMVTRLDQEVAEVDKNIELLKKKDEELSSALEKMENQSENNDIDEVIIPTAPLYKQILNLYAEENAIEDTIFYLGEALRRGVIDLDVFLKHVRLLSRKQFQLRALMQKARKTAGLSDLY

The target in the assay is Tumor susceptibility gene 101 protein (Homo sapiens) (UniProt Q99816). Kind of assay: qHTS Assay for Iinhibitors of HIV-1 Budding by Blocking the Interaction of PTAP/TSG101: Hit Validation in TR assay. Particulars: Tsg101 binding domain + Texas Red-labeled PTAP peptide, fluorescence polarization, 20 min; series mostly up to 57.5 µM; activity change, negative = inhibition: at the top concentration. An excerpt:
Stages of the HIV-1 replication cycle, specifically virus assembly and release, provide underexploited targets for the development of novel antiviral inhibitors. The late stages of HIV-1 replication are mediated by the Gag precursor protein, Pr55Gag. Expression of Pr55Gag is both necessary and sufficient for the production of virus-like particles from Gag-expressing cells. The Gag protein hijacks key host proteins involved in endocytic machinery of the host cell to promote endosomal processing and viral budding. The budding process requires a direct interaction between a […] (PTAP) motif in the p6 domain of Gag and the cellular endosomal sorting protein known as Tsg101. In this way, the Gag PTAP motif promotes the host cells to recruit viral particles to the plasma membrane where the new viral particles are released, effectively turning the host cells into viral factories. A fluorescence anisotropy assay has been developed to quantitatively measure the PTAP-Tsg101 interaction which can be used to screen for inhibitors of this interaction.
This hit validation assay is similar to the primary assay but uses the Texas Red label instead of FITC.
NIH Molecular Libraries Probe Production Network [MLPCN]
NIH Chemical Genomics Center [NCGC]
PI Name: Dr. Eric Freed, NCI
Two uL of the Tsg101 binding domain in buffer (10 mM HEPES pH 7.5; 0.15 M NaCl, 0.01% Tween 20; 3 mM EDTA;0.1 mM TCEP) was dispensed into Greiner black MB 1536-well plates (final concentration 10 uM). Then, 23 nL of compounds or DMSO were delivered to each well using a pin tool. Finally, 2 uL of a TR-labeled peptide containing the PTAP motif (1) in the same buffer was dispensed (50 nM final concentration) and the binding was allowed to proceed for 20 min. at r.t. Fluorescent polarization was determined using TR excitation and polarized emission filters on a Perkin Elmer Viewlux.
Keywords: Tsg101, PTAP, Gag, HIV, fluorescent polarization, MLSMR, MLPCN, NIH Roadmap, qHTS, NCGC
A general note: Quantitative high-throughput screening tests each substance at several concentrations.
Regarding `CN(C)CCCN1C(=O)c2cccc3c(Br)ccc(c23)C1=O`, the “activity change, negative = inhibition” value is 57.8% (inactive).
As for `O=C1/C(=C/c2cccc(F)c2)Oc2cc(O)ccc21`, the figure is -2.21% (inactive).
For `CCC(=O)Oc1ccc2c(c1)O/C(=C\c1ccco1)C2=O`, the “activity change, negative = inhibition” value was -3.58% (inactive).
As for `CC1CCc2cccc3c2N1c1cc(C#N)c(C#N)cc1O3` (stereo not given), the figure is 0.564% (inactive); as for `CCc1cccc(CC)c1NC(=O)CSc1nnc(C2CC2)n1C`, 11.1% (inactive); as for `COc1ccc2nc3ccccc3[n+]([O-])c2c1`, -10.9% (inactive).
Regarding `CCc1cc(C(=O)Nc2ccc(OC)nc2)sc1C`, the “activity change, negative = inhibition” value was 1.64% (inactive).
Take `Nc1c(C(=O)Nc2ccccc2F)sc2nc(Cc3ccccc3)cc(C(F)(F)F)c12`: the “activity change, negative = inhibition” value is -25.9% (inactive).
With `CCOc1ccc2nc3cc(NCc4ccc(OC)cc4)ccc3c(N)c2c1`, the “activity change, negative = inhibition” value is 15.8% (inactive).
On to `CCCCCCc1cc2cc(C(=O)NC)c(=N)oc2cc1O`, for which the “activity change, negative = inhibition” value is -3.42% (inactive).
As for `Cc1cc[n+](-c2[nH]c(=O)sc2/C=N/NC([S-])=Nc2ccccc2)cc1`, the figure is -24.2% (inactive).
Turning to `COc1ccc(-c2cc(C(=O)N3CC(C)CC(C)C3)c3ccccc3n2)cc1OC` (stereo not given), the “activity change, negative = inhibition” value is -13.2% (inactive).
As for `Nc1c(C(=O)c2cccs2)sc2nsc(SCCN3CCCCC3)c12`, the figure is 11% (inactive); as for `CCN(CC)S(=O)(=O)c1ccc(C(=O)/C=C/c2ccc(-c3ccc([N+](=O)[O-])cc3)o2)cc1`, 25.5% (inactive); as for `COc1ccccc1NC(=O)C(C)OC(=O)C1CC(=O)N(c2ccc3c(c2)OCCO3)C1` (stereo not given), 2.66% (inactive).
Regarding `O=C(NCc1cccc(C(F)(F)F)c1)c1cccc2c1C(=O)c1ccc(N3CCC(Cc4ccccc4)CC3)cc1S2(=O)=O`, the “activity change, negative = inhibition” value was -7.43% (inactive).
With `C[C@H](O)C(=O)C1=Nc2c(nc(N)[nH]c2=O)NC1`, the “activity change, negative = inhibition” value was -24% (inactive).
As for `COc1ccc(OC)c(/C=C(\C#N)c2nc(-c3ccc(F)cc3)cs2)c1`, the figure is -12.2% (inactive).
As for `O=C(c1ccccc1)[C@@H]1[C@@H]2C(=O)N(c3ccc(F)cc3)C(=O)[C@@H]2C2CCCN21` (stereo not given in full), the figure is 54.6% (inactive); as for `CC(=O)N(/N=C1/C(=O)Nc2ccccc21)c1ccccc1`, 20.8% (inactive).
Regarding `O=c1[nH]c(=O)n(-c2cc(Br)c(O)c(Br)c2)cc1Br`, the “activity change, negative = inhibition” value is -23.9% (inactive).
As to `Cc1nn(C)c(C)c1N1C(=O)c2cccc3c(N)ccc(c23)C1=O`, the “activity change, negative = inhibition” value was -1.15% (inactive).
Regarding `CC(=O)OCCn1c2nc(=O)[nH]c(=O)c-2nc2cc(C)c(C)cc21`, the “activity change, negative = inhibition” value was -16.8% (inactive).
For `CC1CC=C2C(C#N)=C(N)C(C#N)(C#N)C(c3cccs3)C2C1` (stereo not given) the value was 4.26% (inactive); for `COc1cccc2c1C(=O)c1c(O)c3c(c(O)c1C2=O)C[C@@](O)(C(=O)CO)C[C@@H]3OC1CC(N)C(O)C(C)O1` (stereo not given in full), 20.3% (inactive); for `Cn1c(=O)c2nc3ccc(NC(=O)C(F)(F)F)cc3nc2n(C)c1=O`, -13.7% (inactive).
Regarding `CCN(CC)c1ccc2cc(-c3nc(-c4ccc(OC)cc4)cs3)c(=O)oc2c1`, the “activity change, negative = inhibition” value was 467% (inactive).
For `COc1ccc(OC)c(/C=c2\sc3nc(-c4cccs4)nn3c2=O)c1` the value was -4.15% (inactive); for `Cc1cc([N+](=O)[O-])ccc1-c1ccc(/C=N/NC(=O)Cc2ccccc2)o1`, -16.7% (inactive).
Turning to `Cn1c(O)c(N=Nc2ccc(F)cc2)c2ccccc21`, the “activity change, negative = inhibition” value was -8.42% (inactive).
Consider `CCOC(=O)N1CCN(c2nc3ccccc3nc2C(C#N)S(=O)(=O)c2ccc(C)cc2)CC1` (stereo not given), for which the “activity change, negative = inhibition” value was 156% (inactive).
As for `CN(C)c1ccc(N=Cc2nc(-c3ccccc3)oc2O)cc1`, the figure is 22.6% (inactive).
Consider `CCN(CC)c1ccc2cc(C(=O)NNC(=O)c3ccc(S(=O)(=O)N4CCCCC4)cc3)c(=O)oc2c1`, for which the “activity change, negative = inhibition” value is 9.6% (inactive).
Consider `CCn1nc(-c2ccccc2)c2nc3ccccc3nc21`, for which the “activity change, negative = inhibition” value is 0.877% (inactive).
Consider `Cn1cc(/C=C(\C#N)C(=O)Nc2ccccc2O)c2ccccc21`, for which the “activity change, negative = inhibition” value was -5.56% (inactive).
Take `O=c1[nH]c(S)c(/C=C2\C=Nc3ccccc32)s1`: the “activity change, negative = inhibition” value is -12% (inactive).
For `Cc1ccc(CSc2nnc3c(n2)OC2(Nc4ccccc4-3)C(=O)Nc3ccc(F)cc32)cc1` (stereo not given) the value was 3.74% (inactive); for `CC1=CC(=C(C#N)c2nc3ccccc3s2)C=C(C)N1Cc1ccco1`, 25.6% (inactive).
Take `CC(=O)Nc1ccc(N2C(=O)c3cccc4c(O)ccc(c34)C2=O)cc1`: the “activity change, negative = inhibition” value is -14.6% (inactive).
In the case of `Cc1cc2nc3c(=O)n(Cc4ccccc4)c(=O)[nH]c3nc2cc1N`, the “activity change, negative = inhibition” value was 25.8% (inactive).
